Assay results taken from PubChem BioAssay (NCI).
Where “and” joins values, the source holds several entries; their conditions need not be identical. Equal values may be shown once. About 83,000 compounds went through this panel and 20% of them were active in at least one assay; those are over-represented in the sample as a whole.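 Cell lines were cultured in 96-well plates, exposed to a single compound concentration, and assessed for percent growth 48 hours later.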 Calls of active or inactive are those of the source. The calls were made as follows: active = growth percent below 10; inactive = the rest.

Legend:
Assay in all cases: NCI-60 one-dose screen, 48 h (100 = growth as untreated, 0 = no growth, -100 = all killed)
Conditions in all cases: 10 µM unless noted
T-47D breast = test system: T-47D breast
BT-549 breast = test system: BT-549 breast
MDA-MB-435 melanoma = test system: MDA-MB-435 melanoma
SW-620 colon = test system: SW-620 colon
MCF7 breast = test system: MCF7 breast
HCT-116 colon = test system: HCT-116 colon
HCC-2998 colon = test system: HCC-2998 colon
KM12 colon = test system: KM12 colon

Row | SMILES | growth (T-47D breast) | growth (BT-549 breast) | growth (MDA-MB-435 melanoma) | growth (SW-620 colon) | growth (MCF7 breast) | growth (HCT-116 colon) | growth (HCC-2998 colon) | growth (KM12 colon)
1 | Cc1nn(-c2ccc(Cl)cc2)c2ncnc(N/N=C/c3ccccc3O)c12 | 13.3% (inactive) and 23.8% (inactive) | 36% (inactive) and 36.4% (inactive) | 27.3% (inactive) and 23.7% (inactive) | 35.1% (inactive) and 31.5% (inactive) | 8.28% (active) and 12.1% (inactive) | 26.7% (inactive) and 21.6% (inactive) | 31% (inactive) and 39.7% (inactive) | 28.4% (inactive) and 22.2% (inactive)
2 | CN(C)c1ccc(C(=C2C=CC(=[N+](C)C)C=C2)c2ccccc2Cl)cc1 | -33.3% (active) and -72.6% (active) | -35.9% (active) and 1.51% (active) | -40.9% (active) and -29% (active) | -75.8% (active) and -78.1% (active) | -9.73% (active) and -58.7% (active) | -66.7% (active) and -99.5% (active) | -92.3% (active) and -98.8% (active) | -94.6% (active) and -87.2% (active)
3 | O=CC(O)C(O)C(O)CO (configuration not stated) | 109% (inactive) and 96.5% (inactive) | 104% (inactive) | 112% (inactive) and 109% (inactive) | 107% (inactive) and 104% (inactive) | 97.5% (inactive) and 94.6% (inactive) | 112% (inactive) and 102% (inactive) | 101% (inactive) | 103% (inactive) and 102% (inactive)
4 | CCOc1ccc2cc(-c3nn(CC4CCNCC4)c4ncnc(N)c34)ccc2c1 | 71% (inactive) and 34.2% (inactive) | 86.1% (inactive) and 36.2% (inactive) | 95.4% (inactive) and 14.9% (inactive) | 91.6% (inactive) and 37.3% (inactive) | 78.8% (inactive) and 46.2% (inactive) | 80.4% (inactive) and 16.4% (inactive) | 110% (inactive) and 49.1% (inactive) | 14.5% (inactive) and 11.9% (inactive)
5 | CCOc1ccc(Nc2c3ccccc3nc3ccccc23)cc1 | 91.5% (inactive) and 13.1% (inactive) and 22.8% (inactive) | 94.4% (inactive) and 41.6% (inactive) and -3.76% (active) | 103% (inactive) and 24.5% (inactive) and 30.9% (inactive) | 92.8% (inactive) and 21% (inactive) and 29.1% (inactive) | 91.3% (inactive) and 20.1% (inactive) and 8.99% (active) | 87.6% (inactive) and -13.1% (active) and 13.2% (inactive) | 39.8% (inactive) | 99.8% (inactive) and 18% (inactive) and 33.3% (inactive)
6 | Oc1c(CN2CCCCC2)ccc2cccnc12 | 38.8% (inactive) and 36.4% (inactive) | 94.7% (inactive) and 63.4% (inactive) | 63.9% (inactive) | 44% (inactive) and 44.7% (inactive) | 38.9% (inactive) | 10.1% (inactive) and 15.2% (inactive) |  | 44.5% (inactive) and 32.6% (inactive)
7 | CN1CCN(c2ccc3nc(-c4c(N)c5c(F)cccc5[nH]c4=O)[nH]c3c2)CC1 | 71.6% (inactive) and 64.4% (inactive) | -66% (active) and 49.3% (inactive) | 26.6% (inactive) and 16.1% (inactive) | 14.3% (inactive) and 15.8% (inactive) | 14.8% (inactive) and 14.7% (inactive) | 19.1% (inactive) and 3.86% (active) |  | 12.8% (inactive) and 13.7% (inactive)
8 | Cn1c(SSc2ccc(-c3cccnc3)n2C)ccc1-c1cccnc1 | 83.3% (inactive) and 121% (inactive) | 107% (inactive) and 105% (inactive) | 92.8% (inactive) and 82% (inactive) | 62.8% (inactive) and 11.1% (inactive) | 76.4% (inactive) and 117% (inactive) | 82.3% (inactive) and 99.2% (inactive) | 112% (inactive) and 102% (inactive) | 98.5% (inactive) and 95.5% (inactive)
